# In PubChem BioAssay AID602373 (National Center for Advancing Translational Sciences (NCATS), 2012):
# Results filed as inconclusive are left out. Where a call stands in place of a potency, no number is given. Activity calls are given as the source filed them. Calls come from the whole dose curve; as a rule, active = well fitted inhibition curve with a large enough effect; inconclusive = small, poorly fitted or top-dose-only effect; inactive = no such curve, though single readings can be large or run the other way.
# Experiment: qHTS Assay for Inhibitors of Bacillus subtilis Sfp phosphopantetheinyl transferase (PPTase): Hepg2 Assay
# Details: HepG2 cytotoxicity counter-screen; series mostly up to 46.1 µM
# Text: The covalent attachment of a phosphopantetheinyl (4'-PP) arm to a variety of synthases and other proteins is a key posttranslational protein modification. The 4'-PP is installed on the proteins post-translationally from coenzyme A (CoA) on a conserved serine residue by action of phosphopantetheinyl transferase (PPTase) enzymes. Phosphopantetheinylation is essential for synthase activity, and removal of the PPTase gene precludes natural product synthesis in microorganisms, or in the case of fatty acid biosynthesis, renders the organism unviable. PPTase enzymes belong to a distinct structural superfamily. Within bacteria, these enzymes are grouped into two classes based upon primary structure, the AcpS-Type and Sfp-Type PPTases.
# Sfp-type PPTases, corresponding to an activator of surfactin production in Bacillus subtilis, are responsible for modifying type I polyketide and nonribosomal peptide synthases of prokaryotes. Sfp-type PPTases are responsible for the activation of a variety of pathogen-associated virulence factors. Among these compounds are toxins such as mycolactone from Mycobacterium ulcerans, siderophores such as vibriobactin from Vibrio cholerae or mycobactin from Mycobacterium tuberculosis, as well as the mycolic acids which form the waxy cell wall of Mycobacteria. The biosyntheses of these natural products are considered attractive targets for drug design.
# In search of small molecule Sfp-PPTase inhibitors, a fluorescence quenching assay was developed for detection of Bacillus subtilis Sfp-PPTase enzymatic activity in a miniaturized high-throughput format. The consensus ybbr acceptor peptide […] was N-terminally labeled with Black Hole Quencher-2 (BHQ-2) and used in combination with rhodamine-labeled coenzyme A as a co-substrate.
# Phosphopantetheinyl transfer is a process essential to cellular viability and maintenance in all forms of life. Cell-permeable and stable compounds acting as PPTase inhibitors are anticipated to be growth inhibitory agents. This assay sought to assess the toxicity of test compounds in the HepG2 hepatocarcinoma cells; a human cell line whose use additionally determines the toxicity of test article metabolites.
# NIH Chemical Genomics Center [NCGC]
# NIH Molecular Libraries Probe Centers Network [MLPCN]
# Assay Submitter (PI): Michale Burkart, University of California, San Diego
# Test compounds' toxicity was assessed by measuring cellular ATP content using a luciferase-coupled ATP quantitation assay (CellTiter-Glo; Promega, Madison, WI). In this assay, luminescent signal is proportional to amount of ATP, and thus to the number of metabolically competent cells. Briefly, Hepg2 cell suspension (5 uL, 4 x 10^5 cells/mL) was dispensed into 1,536-well tissue-culture treated white/solid bottom assay plates (Greiner Bio-One North America, Monroe, NC) using a Flying Reagent Dispenser (Aurora Discovery, Carlsbad, CA). Cells were incubated at 37 deg C for 6 hr to allow for cell attachment, followed by addition of compounds via pin tool (Kalypsys, San Diego, CA). After compound addition, plates were incubated for 48 hr at 37 deg C. At the end of the incubation period, CellTiter-Glo reagent (5 uL) was added, plates were incubated at room temperature in the dark for 30 min, and the luminescence intensity of each well was determined using a ViewLux plate reader (PerkinElmer, Shelton, CT). The positive control was 92 uM and 41 uM of tetra-N-Octylammonium bromide, and the negative control was DMSO.
row,Compound,Potency
1,Cc1ccnc(NC(=S)N2CCNCC2)c1,inactive
2,FC(F)(F)c1cccc(N2CCN(C(=S)Nc3cnccn3)CC2)c1,inactive
3,Cc1cc(C)nc(NC(=S)N2CCN(c3ccsc3)CC2)c1,inactive
4,Cc1cc(C)nc(NC(=S)N2CCN(c3nncs3)CC2)c1,inactive
5,Cc1cc(C)nc(NC(=S)N2CCN(c3nccc4ccccc34)CC2)c1,inactive
6,Cc1ccnc(NC(=S)NC2CN(c3cccc(C(F)(F)F)c3)C2)c1,25 µM (active)
7,Cc1cc(C)nc(NC(=S)N2CCN(c3nsc4ccccc34)CC2)c1,inactive
8,Cc1cc(C)nc(NC(=S)N2CCN(c3ccc4occc4c3)CC2)c1,inactive
9,COc1ccnc(NC(=S)N2CCN(c3cccc(Cl)c3Cl)CC2)c1,inactive
10,Cc1cc(C)nc(NC(=S)N2CCN(c3ccc4nonc4c3)CC2)c1,inactive
11,Cc1cc(C)nc(NC(=S)N2CCN(c3nccs3)CC2)c1,inactive
12,CC(=O)c1ccc(N2CCN(C(=S)Nc3cc(C)ccn3)CC2)cc1,inactive
13,CC(Cc1ccccc1)C(=O)Nc1ccc(Cl)cc1C(=O)O (configuration not stated),inactive
14,Cc1cc(C)nc(NC(=S)N2CCN(c3ncccc3Cl)CC2)c1,inactive
15,Cc1cc(C)nc(NC(=S)N2CCN(c3ccncc3)CC2)c1,inactive
16,Cc1cc(C)nc(NC(=S)N2CCN(c3ccc(Cl)c(Cl)c3Cl)CC2)c1,inactive
17,COc1cccc(NC(=S)N2CCN(c3cccc(C(F)(F)F)n3)CC2)n1,inactive
18,COc1ccc(N2CCN(C(=S)Nc3cc(C)ccn3)CC2)cc1,inactive
19,Cc1cc(C)nc(NC(=S)N2CCN(c3cc(C(F)(F)F)nc4ccc(C(F)(F)F)cc34)CC2)c1,inactive

row,Compound,Potency
1,Cc1ccnc(NC(=S)N2CCN(c3cc(C(F)(F)F)cc(C(F)(F)F)c3)CC2)c1,7.91 µM (active)
2,Cc1ccnc(NC(=S)N2CCN(c3cccc(C(F)(F)F)c3)C[C@@H]2C)c1,inactive
3,Cc1ccnc(N(C)C(=S)N2CCN(c3cccc(C(F)(F)F)c3)CC2)c1,inactive
4,Cc1cc(C)nc(NC(=S)N2CCN(c3ccc(Cl)cc3C(F)(F)F)CC2)c1,inactive
5,FC(F)(F)c1cccc(N2CCN(C(=S)Nc3cc(C(F)(F)F)ccn3)CC2)c1,19.9 µM (active)
6,Cc1cc(C)nc(NC(=S)N2CCN(c3ccc4cn(C)nc4c3)CC2)c1,inactive
7,Cc1ccnc(NC(=S)N2CCN(c3ccc(N)cc3)CC2)c1,inactive
8,Cc1ccnc(N=C(N)N2CCN(c3cccc(C(F)(F)F)c3)CC2)c1,28.1 µM (active)
9,Cc1cc(C)nc(NC(=S)N2CCN(c3ccc(NS(C)(=O)=O)nn3)CC2)c1,inactive
10,COc1cc(NC(=S)N2CCN(c3cccc(C(F)(F)F)c3)CC2)nc2ccccc12,inactive
11,Cc1cc(C)nc(NC(=S)N2CCN(c3ccc(Cl)nn3)CC2)c1,inactive
12,Cc1cc(C)nc(NC(=S)N2CCN(c3nc4ccccc4s3)CC2)c1,inactive
13,Cc1cc(NC(=S)N2CCN(c3cccc(C(F)(F)F)c3)CC2)nc2ccccc12,inactive
14,Cc1ccnc(NC(=O)N2CCN(c3cccc(C(F)(F)F)c3)CC2)c1,6.28 µM (active)
15,Cc1cc(C)nc(Nc2nnc(N3CCN(c4cccc(C(F)(F)F)c4)CC3)s2)c1,inactive
16,Cc1cc(C)nc(NC(=S)N2CCN(c3ccc4nncn4c3)CC2)c1,inactive
17,FC(F)(F)c1cnc(N2CCN(C(=S)Nc3cc(Cl)ccn3)CC2)c(Cl)c1,inactive
18,Cc1cc(C)nc(NC(=S)N2CCN(c3ncnc4sccc34)CC2)c1,15.8 µM (active)
